Experimental data from PubChem BioAssay AID1159580 (chemical genetic matrix, 2015).
Where “and” joins values, the source holds several entries; their conditions need not be identical. Equal entries are not always repeated. The campaign covered roughly 5,500 compounds. About 2,000 (36%) were called active. About 18% were inconclusive and are not listed. The list shows a part of the results. A number with no mark means an inactive call. Rule as the data show it: active = normalized growth mostly below about 0.91 (no sharp cut-off); inconclusive = no clear call, values can overlap the other calls; inactive = mostly above about 0.92.

Assay: chemical genetic growth profiling, strain panel (AID 1159580);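 also: tested at 20 µM; growth read once vehicle control cultures reached saturation at 30 °C; 1 = growth at the plate median or of vehicle wells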
Conditions: S. cerevisiae deletion strains, growth OD

Which results are given for `Cc1c(Cl)cccc1Nc1ccccc1C(=O)O`?
normalized growth (locus YAL021C, strain ccr4, stronger effect = lower value): 0.863 (active); normalized growth (locus YAL026C, strain drs2, stronger effect = lower value): 0.805 (active); normalized growth (locus YAL030W, strain snc1, stronger effect = lower value): 0.842 (active); normalized growth (locus YBL061C, strain skt5, stronger effect = lower value): 0.81 (active); normalized growth (locus YBR009C, strain hhf1, stronger effect = lower value): 0.82 (active); normalized growth (locus YBR021W, strain FUR4, stronger effect = lower value): 0.74 (active); normalized growth (locus YBR023C, strain chs3, stronger effect = lower value): 0.801 (active); normalized growth (locus YBR171W, strain sec66, stronger effect = lower value): 0.729 (active); normalized growth (locus YBR229C, strain ROT2, stronger effect = lower value): 0.848 (active); normalized growth (locus YBR231C, strain swc5, stronger effect = lower value): 0.825 (active); normalized growth (locus YBR279W, strain paf1, stronger effect = lower value): 0.839 (active); normalized growth (locus YCL011C, strain gbp2, stronger effect = lower value): 0.83 (active); normalized growth (locus YCL016C, strain dcc1, stronger effect = lower value): 0.827 (active); normalized growth (locus YCL029C, strain bik1, stronger effect = lower value): 0.812 (active); normalized growth (locus YCL061C, strain MRC1, stronger effect = lower value): 0.842 (active); normalized growth (locus YCL069W, strain vba3, stronger effect = lower value): 0.815 (active); normalized growth (locus YCR088W, strain abp1, stronger effect = lower value): 0.812 (active); normalized growth (locus YDL005C, strain med2, stronger effect = lower value): 0.865 (active); normalized growth (locus YDL035C, strain GPR1, stronger effect = lower value): 0.848 (active); normalized growth (locus YDL040C, strain nat1, stronger effect = lower value): 0.83 (active); normalized growth (locus YDL074C, strain BRE1, stronger effect = lower value): 0.75 (active); normalized growth (locus YDL101C, strain DUN1, stronger effect = lower value): 0.929; normalized growth (locus YDL134C, strain PPH21, stronger effect = lower value): 0.817 (active); normalized growth (locus YDL185W, strain tfp1, stronger effect = lower value): 0.956; normalized growth (locus YDL192W, strain arf1, stronger effect = lower value): 0.796 (active); normalized growth (locus YDR001C, strain nth1, stronger effect = lower value): 0.804 (active); normalized growth (locus YDR069C, strain doa4, stronger effect = lower value): 0.897 (active); normalized growth (locus YDR101C, strain arx1, stronger effect = lower value): 0.835 (active); normalized growth (locus YDR137W, strain rgp1, stronger effect = lower value): 0.464 (active); normalized growth (locus YDR150W, strain NUM1, stronger effect = lower value): 0.836 (active); normalized growth (locus YDR159W, strain sac3, stronger effect = lower value): 0.615 (active); normalized growth (locus YDR162C, strain NBP2, stronger effect = lower value): 0.709 (active); normalized growth (locus YDR195W, strain ref2): 1.15 [resistant] (active); normalized growth (locus YDR297W, strain sur2, stronger effect = lower value): 0.835 (active); normalized growth (locus YDR318W, strain mcm21, stronger effect = lower value): 0.793 (active); normalized growth (locus YDR334W, strain swr1, stronger effect = lower value): 0.812 (active); normalized growth (locus YDR335W, strain msn5, stronger effect = lower value): 0.836 (active); normalized growth (locus YDR388W, stronger effect = lower value): 0.79 (active); normalized growth (locus YDR392W, strain spt3, stronger effect = lower value): 0.225 (active); normalized growth (locus YDR502C, strain sam2, stronger effect = lower value): 0.802 (active); normalized growth (locus YEL003W, strain gim4, stronger effect = lower value): 0.839 (active); normalized growth (locus YEL037C, strain rad23, stronger effect = lower value): 0.836 (active); normalized growth (locus YEL061C, strain CIN8 (second series), stronger effect = lower value): 0.819 (active); normalized growth (locus YEL061C, strain CIN8, stronger effect = lower value): 0.855 (active); normalized growth (locus YER015W, strain faa2, stronger effect = lower value): 0.848 (active); normalized growth (locus YER016W, strain bim1, stronger effect = lower value): 0.856 (active); normalized growth (locus YER110C, stronger effect = lower value): 0.769 (active); normalized growth (locus YER111C, strain swi4, stronger effect = lower value): 0.831 (active); normalized growth (locus YER155C, strain BEM2 (second series), stronger effect = lower value): 0.595 (active); normalized growth (locus YER155C, strain BEM2, stronger effect = lower value): 0.684 (active); normalized growth (locus YER167W, strain BCK2, stronger effect = lower value): 0.812 (active); normalized growth (locus YFR010W, strain ubp6, stronger effect = lower value): 0.876 (active); normalized growth (locus YGL078C, strain dbp3, stronger effect = lower value): 0.958; normalized growth (locus YGL086W, strain mad1, stronger effect = lower value): 0.815 (active); normalized growth (locus YGL167C, strain pmr1, stronger effect = lower value): 0.757 (active); normalized growth (locus YGL173C, strain kem1, stronger effect = lower value): 0.819 (active); normalized growth (locus YGL227W, strain vid30, stronger effect = lower value): 0.808 (active); normalized growth (locus YGL240W, strain doc1, stronger effect = lower value): 0.791 (active); normalized growth (locus YGL248W, strain PDE1, stronger effect = lower value): 0.841 (active); normalized growth (locus YGL253W, strain hxk2, stronger effect = lower value): 0.706 (active); normalized growth (locus YGR078C, strain PAC10, stronger effect = lower value): 0.814 (active); normalized growth (locus YGR135W, strain pre9, stronger effect = lower value): 0.792 (active); normalized growth (locus YGR252W, strain gcn5, stronger effect = lower value): 0.609 (active); normalized growth (locus YHR013C, strain ard1, stronger effect = lower value): 0.854; normalized growth (locus YHR027C, strain rpn1, stronger effect = lower value): 0.843 (active); normalized growth (locus YHR030C, strain SLT2, stronger effect = lower value): 0.827 (active) and 0.555 (active); normalized growth (locus YHR079C, strain IRE1 (second series), stronger effect = lower value): 0.793 (active); normalized growth (locus YHR079C, strain IRE1, stronger effect = lower value): 0.633 (active); normalized growth (locus YHR094C, strain hxt1, stronger effect = lower value): 0.796 (active); normalized growth (locus YHR129C, strain ARP1, stronger effect = lower value): 0.837 (active); normalized growth (locus YHR142W, strain chs7, stronger effect = lower value): 0.586 (active); normalized growth (locus YHR200W, strain rpn10, stronger effect = lower value): 0.789 (active); normalized growth (locus YIL066C, strain RNR3, stronger effect = lower value): 0.839 (active); normalized growth (locus YIL073C, strain SPO22, stronger effect = lower value): 0.776; normalized growth (locus YIL125W, strain kgd1, stronger effect = lower value): 0.966; normalized growth (locus YIR030C, strain dcg1, stronger effect = lower value): 0.792 (active); normalized growth (locus YJL092W, strain hpr5, stronger effect = lower value): 0.814 (active); normalized growth (locus YJL095W, strain BCK1 (second series), stronger effect = lower value): 0.828 (active); normalized growth (locus YJL095W, strain BCK1, stronger effect = lower value): 0.594 (active) and 0.648 (active); normalized growth (locus YJL115W, strain asf1, stronger effect = lower value): 0.854 (active); normalized growth (locus YJL129C, strain trk1, stronger effect = lower value): 0.442 (active); normalized growth (locus YJL134W, strain LCB3, stronger effect = lower value): 0.842 (active); normalized growth (locus YJL154C, strain vps35, stronger effect = lower value): 0.845 (active); normalized growth (locus YJL164C, strain tpk1, stronger effect = lower value): 0.803 (active); normalized growth (locus YJL166W, strain qcr8, stronger effect = lower value): 0.756 (active); normalized growth (locus YJL168C, strain set2, stronger effect = lower value): 0.797 (active); normalized growth (locus YJL187C, strain SWE1 (second series), stronger effect = lower value): 0.851 (active); normalized growth (locus YJL187C, strain SWE1, stronger effect = lower value): 0.832 (active); normalized growth (locus YJR043C, strain POL32, stronger effect = lower value): 0.867; normalized growth (locus YJR066W, strain TOR1, stronger effect = lower value): 0.731 (active)
